Here are results for 40 compounds from PubChem BioAssay (Tox21).

Each structure is given as a SMILES string. Inconclusive results are not listed. A number with no mark means an inactive call. Calls of active or inactive are those of the source. Calls follow the shape of the dose curve; as a rule, active = well fitted activation curve with a large enough effect in the repeat runs; inconclusive = weak or mixed curves; inactive = flat fitted curve, though single readings scatter.
% is scaled to controls: 0 for no effect and ±100 for the full control effect.

A short description of the assay: Caspase-3/7 induction in HepG2 cells by small molecules, qHTS assay (AID 1346978). Also: nearly all actives have a fitted effect of over 15% in size. The note with it: HepG2 caspase-3/7 activation, Caspase-Glo luminescence, 17 h; series mostly up to 92.4 µM; caspase activation: at the top concentration. The text has this: National Center for Advancing Translational Sciences [NCATS] NIH Chemical Genomics Center [NCGC] U.S. Environmental Protection Agency [EPA] National Institutes of Environmental Health Sciences [NIEHS] National Toxicology Program [NTP] Assay overview: Apoptosis is a process of programmed cell death and plays a central role in the development of multicellular organisms. It is a highly regulated process and induces cell death by activating caspases, which are the members of cysteine aspartic acid-specific protease (caspase) family. Caspases involved in apoptosis are classified by their mechanism of action as initiator caspases (caspase-2, -8, -9 and -10) and executioner caspases (caspase-3, -6, and -7). Inhibition of apoptosis results in number of cancers, autoimmune diseases, inflammatory diseases and viral infection. To identify small molecule compounds that induce apoptosis, a homogeneous, luminescent Caspase-Glo 3/7 assay was used. Wild type HepG2 cells were used to screen Tox21 libraries for identifying caspase-3/7 activity inducers.
Assay Protocol Summary: HepG2 cells were dispensed at 2,000 per well in 5uL of culture medium into white solid bottom 1536-well plates (Corning Life Sciences, Corning, NY) using a Multidrop Combi (Thermo Scientific, Waltham, MA) dispenser. The assay plates were incubated at 37 C and 5% CO2 for 5hr, and then 23nL of compounds dissolved in DMSO and positive control were transferred using a Pintool station (Wako, San Diego, CA). The assay plates were incubated at 37C and 5% CO2 for 17hr. For caspase-3/7 activity read, 4uL of Caspase-Glo 3/7 reagent (Promega Corporation, Madison, WI) was added to each well of the assay plates using Flying Reagent Dispenser (FRD, Aurora Discovery, San Diego, CA) and incubated the assay plates at room temperature for 30min. The luminescence signal was quantified using a ViewLux plate reader (Perkin Elmer, Shelton, CT).
Turning to `Cc1ccc2c(C)cccc2c1`, the “caspase activation” value is 0.539%. Turning to `CC(C)c1ccc(OP(=O)(Oc2ccc(C(C)C)cc2)Oc2ccc(C(C)C)cc2)cc1`, the Potency result is “inactive”.

As for `CN(C)N`, the “caspase activation” value was 0.141%.

As for `ClCc1ccccc1Cl`, the “caspase activation” value is -0.555%. As for `O=C(O)COc1cc(Cl)c(Cl)cc1Cl`, the Potency entry was “inactive”.

For the compound `CCCC(C)(COC(N)=O)COC(=O)NC(C)C` (stereo not given), the Potency entry was “inactive”. As to `Cc1ccccc1`, the “caspase activation” value is -1.11%. For `O=C1c2ccccc2C(=O)N1SC(Cl)(Cl)Cl`, the Potency entry is “inactive”. As for `Nc1ccccc1C(=O)OCCc1ccccc1`, the Potency result is “inactive”. As for `COC(=O)C1(O)c2ccccc2-c2ccccc21`, the “caspase activation” value was -0.0826%. `COc1ccc2c(c1OC)C(=O)O[C@H]2[C@@H]1c2cc3c(cc2CCN1C)OCO3`: the “caspase activation” value is 0.344% [at 42.5 µM].

Consider `CC(C)(C#N)C(C)(C)C#N`, for which the “caspase activation” value was -0.0932%. Regarding `OCCSSCCO`, the “caspase activation” value is -2.79%. With `Nc1c(Br)cc(Br)c2c1C(=O)c1ccccc1C2=O`, the caspase activation is 0.187% [at 19 µM].

Regarding `CCOP(=O)(SC(C)CC)N1CCSC1=O` (stereo not given), the “caspase activation” value is -3.67%.

In the case of `C[N+](C)(C)CC1CO1` (stereo not given), the “caspase activation” value was -0.865%. Consider `C=CCN1C[C@H](C)N([C@H](c2ccc(C(=O)N(CC)CC)cc2)c2cccc(OC)c2)C[C@H]1C`, for which the “caspase activation” value is -2.33% [at 42.5 µM]. In the case of `CN1CC[C@]23c4c5ccc(O)c4O[C@H]2[C@@H](O)CC[C@H]3[C@H]1C5`, the “caspase activation” value was -0.401%. In the case of `CC(C)(C)NCC(O)c1ccccc1Cl` (stereo not given), the “caspase activation” value was -0.862% [at 42.5 µM]. Turning to `c1ccc2c(c1)sc1ccccc12`, the Potency result is “inactive”. In the case of `CC(Oc1cccc(Cl)c1)C(=O)O` (stereo not given), the “caspase activation” value is 0.879%. Regarding `O=S(=O)(Cl)Cl`, the “caspase activation” value is -0.474%.

As to `C=CCOC(=O)C(C)(C)OC(=O)c1cc(-n2c(=O)cc(C(F)(F)F)n(C)c2=O)ccc1Cl`, the “caspase activation” value was -2.3%. In the case of `Clc1ccccc1`, the “caspase activation” value was -5.88%.

For the compound `COc1cc(C[C@@H](C)N)c(OC)cc1Br`, the “caspase activation” value is -0.318%. For `CN(C1CCCCC1)C1CCCCC1`, the “caspase activation” value is 0.838%. `O=C(NCNC(=O)NC1C(=O)NC(=O)N1CO)NC1C(=O)NC(=O)N1CO` (stereo not given): the “caspase activation” value was -0.745%. For `SCc1ccccc1`, the “caspase activation” value is -1.45%. Same read-out and setting: to `CCCN(CCC)C(=O)Cc1c(-c2ccc(Cl)cc2)nc2ccc(Cl)cn12` belongs -0.393% [at 42.5 µM]. Consider `NC(=S)c1c(Cl)cccc1Cl`, for which the “caspase activation” value is -1.6%. For `CC(C)[C@@H](C(=O)O[C@@H](C#N)c1cccc(Oc2ccccc2)c1)c1ccc(Cl)cc1`, the Potency entry was “inactive”. For `FC(F)OC(F)(F)C(F)Cl` (stereo not given), the “caspase activation” value is 0.268%.

On to `CCCCCCCCCCCCCCCl`, for which the “caspase activation” value was -0.111%. As for `Cc1nc2ccccc2c(=O)n1-c1ccccc1Cl`, the “caspase activation” value was -0.842%. In the case of `CC(C)(C)c1ccc(CCOc2ncnc3ccccc23)cc1`, the “caspase activation” value was 3.25%. For the compound `C=CCc1ccccc1O`, the “caspase activation” value was -0.819%. `COCc1cnc(C2=NC(C)(C(C)C)C(=O)N2)c(C(=O)O)c1` (stereo not given): the “caspase activation” value is -0.991%. Regarding `CCCSP(=S)(OCC)Oc1ccc(SC)cc1` (stereo not given), the “caspase activation” value is 0.133%. For `N#CC1(N=NC2(C#N)CCCCC2)CCCCC1`, the “caspase activation” value is 0.561%. On to `C[Si](Cn1cncn1)(c1ccc(F)cc1)c1ccc(F)cc1`, for which the Potency entry is “inactive”.
